The source of these data is PubChem BioAssay AID2766 (Sanford-Burnham Center for Chemical Genomics, 2010).

The structures appear in SMILES notation. Some of the results follow. A number with no mark means an inactive call. Rule as the data show it: active = inhibition above about 50%; inactive = the rest.

The target in this test is Apelin receptor (Homo sapiens) (UniProt P35414). In words: apelin receptor inhibitors, beta-arrestin readout – cell-based, luminescence, single concentration, uHTS hits, confirmation (AID 2766). Particulars: APJ beta-arrestin recruitment, antagonist mode, at 20 µM, active compounds read high. In general terms: Recruitment of arrestin is a read-out of receptor activation apart from second messengers.
Apelin receptor (Homo sapiens), sequence (P35414 whole entry, looked up): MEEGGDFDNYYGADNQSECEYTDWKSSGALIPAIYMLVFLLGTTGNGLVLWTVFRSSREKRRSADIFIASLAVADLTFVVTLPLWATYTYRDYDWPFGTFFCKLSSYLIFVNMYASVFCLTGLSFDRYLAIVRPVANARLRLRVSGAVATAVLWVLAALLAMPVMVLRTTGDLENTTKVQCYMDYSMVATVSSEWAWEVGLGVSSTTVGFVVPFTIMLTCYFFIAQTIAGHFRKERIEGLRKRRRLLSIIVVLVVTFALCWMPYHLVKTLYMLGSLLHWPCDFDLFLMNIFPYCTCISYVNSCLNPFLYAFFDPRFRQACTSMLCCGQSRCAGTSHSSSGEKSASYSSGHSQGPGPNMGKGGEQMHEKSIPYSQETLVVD

By inhibition is commonly meant the change of the read-out against control, counted positive when it falls. In the case of `CCOC(=O)c1c(N)n(Cc2ccccc2)c2nc3ccccc3nc12`, the inhibition is 35%.
